According to PubChem BioAssay (NCATS):
Results filed as inconclusive are left out. Entries that show only a call come without a potency. Values without a mark were called inactive. Activity calls are given as the source filed them. Unless noted, calls come from the whole dose curve; as a rule, active = well fitted curve in the direction sought with a large enough effect in the repeat runs; inconclusive = weak or mixed curves; inactive = no such curve, though single readings can be large; an effect the other way counts as inactive or inconclusive.

Experiments:
[1] = Cell Viability qHTS for small molecule stabilizers of the endoplasmic reticulum resident proteome (AID 1508629; active = well fitted curve in the direction sought with a large enough effect; an effect the other way counts as inactive or inconclusive;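 note: compound exposure about 46 h in total before the viability read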); settings: cell viability counter-screen, 100 nM thapsigargin for final 4 h
From the text: Assay Provider: Brandon K. Harvey Ph.D.
National Institute on Drug Abuse, National Institutes of Health, Baltimore, MD
Endoplasmic reticulum (ER) dysregulation is associated with human pathologies including neurodegenerative, cardiovascular, muscular, and diabetic conditions. Maintenance of ER calcium is critical for functions of the ER and its depletion can lead to loss of ER resident proteins, in a process termed exodosis. Therapeutic compounds capable of attenuating the redistribution of ER proteins under pathological conditions may slow or stop disease progression. To identify such compounds, we performed a quantitative high-throughput screen (qHTS) using the SERCaMP assay, which monitors secretion of ER resident proteins triggered by calcium depletion.
SERCaMP was initially developed as a reporter of ER calcium homeostasis using a Gaussia luciferase with a modified signal peptide and carboxy-terminus (GLuc-SERCaMP), modifications that confer secretion of the reporter in response to ER calcium depletion (Henderson et al., 2014). The assay was used to screen 9,501 compounds, including a collection of drugs approved by the FDA (US), EMA (EU), NHI (Japan), and HC (Canada) regulatory agencies (Huang et al., 2011). Since the SERCaMP reporter reflects the exodosis phenomenon (Trychta et al., 2018a), compounds identified in the screen have the potential to prevent exodosis by different mechanisms such as stabilizing ER calcium or augmenting ERS retrieval.
1. Henderson, M.J., Wires, E.S., Trychta, K.A., Richie, C.T., and Harvey, B.K. (2014). SERCaMP: a carboxy-terminal protein modification that enables monitoring of ER calcium homeostasis. Mol Biol Cell 25, 2828-2839.
2. Huang, R., Southall, N., Wang, Y., Yasgar, A., Shinn, P., Jadhav, A., Nguyen, D.T., and Austin, C.P. (2011). The NCGC pharmaceutical collection: a comprehensive resource of clinically approved drugs enabling repurposing and chemical genomics. Sci Transl Med 3, 80ps16.
3. Trychta, K.A., Back, S., Henderson, M.J., and Harvey, B.K. (2018a). KDEL Receptors Are Differentially Regulated to Maintain the ER Proteome under Calcium Deficiency. Cell Rep 25, 1829-1840 e1826.
SEQUENCE No. (1, 2, 3, etc.); […] (e.g., Cells, Incubation, Reagent, etc.); VALUE and DESCRIPTION.
1; Reagent; 5 uL; 1000 SH-SY5Y cells per wells
3; Compound; 23 nL; Control inhibitor / compound library
5; Reagent; 100 nM; Thapsigargin
7; Reagent; 5 uL; CellTiter-Glo (Promega)
8; Time; 10 min; room temperature
9; Detection; Luminescence; ViewLux imaging system
NOTES (numbers refer to sequence above)
1; SH-SY5Y human neuroblastoma cells stably expressing GLuc-SERCaMP (SH-SY5Y-GLuc-ASARTDL) cells were seeded in 1,536 well white tissue culture treated plates (Corning, Cat# 7464) in DMEM-high glucose-sodium pyruvate (ThermoFisher Scientific, Cat #10569) supplemented with 10% bovine growth serum (Hyclone), 10 U/ml penicillin (Gibco), 10 ug/ml streptomycin (Gibco), and 20 mM HEPES.
2; Assay plates were incubated for 5 hr at 37C in a humidified incubator containing 5% CO2.
3; qHTS libraries (23 nl, final concentrations of 1.53 uM, 7.67 uM, 38.3 uM) or controls (neutral control: DMSO, positive control: dantrolene) were added using a Kalypsis pin-tool Robotic System equipped with 1536 pinheads.
4; Cells were then incubated for 42 hours at 37C, 5% CO2. […]
7; Cell viability was measured using the CellTiter-Glo Luminescent Cell Viability Assay (Promega). […]
9; Luminescence was measured using a ViewLux CCD imaging system (Perkin Elmer) equipped with clear filters.

[2] = target: Cytochrome P450 2D6 (Homo sapiens) (UniProt P10635); experiment: Cytochrome P450 family 2 subfamily D member 6 (CYP2D6) small molecule antagonists: luciferase biochemical (cell-free) qHTS assay (AID 1645840); settings: P450-Glo CYP2D6 enzyme, luciferin luminescence, 1 h; series mostly up to 57.4 µM; note: nearly all actives have a fitted effect of over 55% in size; note: potency is the fitted concentration of half-maximal effect
Procedure, shortened: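 P450-Glo luminescent screen: recombinant CYP2D6 enzyme–proluciferin substrate mix preincubated with compound 10 min at room temperature, then NADPH regeneration added for 1 h at room temperature. Detection reagent added for 20 min; luciferin light read as relative luminescence units.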

[3] = target: Cytochrome P450 2C9 (Homo sapiens) (UniProt P11712); experiment: Cytochrome P450 family 2 subfamily C member 9 (CYP2C9) small molecule antagonists: luciferase biochemical (cell-free) qHTS assay (AID 1645842); settings: P450-Glo CYP2C9 enzyme assay, luciferin luminescence; series mostly up to 57.4 µM; note: nearly all actives have a fitted effect of over 55% in size; note: potency is the fitted concentration of half-maximal effect
Procedure, shortened: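 Luminescence, after 20 min with luciferin detection reagent, reflected CYP2C9 turnover during a 1 h NADPH-driven reaction at 37C. Enzyme-substrate mix contained 0.4% bovine serum albumin and was preincubated with compound 10 min at room temperature.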

[4] = Primary qHTS for small molecule stabilizers of the endoplasmic reticulum resident proteome: Secreted ER Calcium Modulated Protein (SERCaMP) assay (AID 1508630; active = well fitted curve in the direction sought with a large enough effect; an effect the other way counts as inactive or inconclusive); settings: SH-SY5Y GLuc-SERCaMP (Gaussia luciferase released on ER calcium loss) secretion, thapsigargin, luminescence; series mostly up to 38.4 µM
Procedure, shortened: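 GLuc-SERCaMP-expressing SH-SY5Y cells, pretreated 16 h with compound, are challenged with thapsigargin to empty ER calcium stores; after 4 h, coelenterazine is added directly to the medium and luminescence is imaged.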

[5] = A High-Content qHTS Against Drug Library for the Identification of Small Molecules that Inhibit DYT1 Early Onset Primary Dystonia-Associated Cell Pathology (AID 1645839; calls by dose curve); settings: HEK293 Flp-In EGFP-delE TorsinA, punctate imaging, 48 h; series mostly up to 46.1 µM
Procedure, shortened: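 Readout: %pathology, the punctate EGFP-TorsinA distribution from imaging, as the primary channel and cell count as the toxicity counterscreen. HEK293 Flp-In cells expressing delE TorsinA were induced with tetracycline and treated with compound for 48 h.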

[6] = Primary qHTS for inhibitors of nuclear receptor binding SET domain protein 2 (NSD2) in an isogenic RCH-ACV NSD2 p.E1099K mutant (9B) (AID 1645876; active = well fitted curve in the direction sought with a large enough effect; an effect the other way counts as inactive or inconclusive; note: nearly all actives have a fitted effect of over 70% in size); settings: RCH-ACV (leukaemia line) NSD2 E1099K (9B) viability, CellTiter-Glo, 72 h; series mostly up to 44.9 µM

Chain of Cytochrome P450 2C9 (Homo sapiens) (P11712 whole entry, looked up): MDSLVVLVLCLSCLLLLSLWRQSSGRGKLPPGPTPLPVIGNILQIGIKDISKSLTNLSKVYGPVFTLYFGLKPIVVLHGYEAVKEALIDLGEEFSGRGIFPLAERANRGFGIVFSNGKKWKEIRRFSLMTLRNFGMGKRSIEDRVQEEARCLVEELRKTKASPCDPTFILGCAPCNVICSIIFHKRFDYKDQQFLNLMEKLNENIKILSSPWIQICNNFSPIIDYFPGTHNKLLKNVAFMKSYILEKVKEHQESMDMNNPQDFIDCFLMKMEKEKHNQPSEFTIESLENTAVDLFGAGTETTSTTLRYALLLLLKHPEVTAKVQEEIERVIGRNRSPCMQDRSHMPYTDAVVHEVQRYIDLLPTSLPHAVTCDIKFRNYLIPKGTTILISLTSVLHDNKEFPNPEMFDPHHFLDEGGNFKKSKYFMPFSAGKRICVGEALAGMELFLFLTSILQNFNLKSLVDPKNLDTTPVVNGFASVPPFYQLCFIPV
Chain of Cytochrome P450 2D6 (Homo sapiens) (P10635 whole entry, looked up): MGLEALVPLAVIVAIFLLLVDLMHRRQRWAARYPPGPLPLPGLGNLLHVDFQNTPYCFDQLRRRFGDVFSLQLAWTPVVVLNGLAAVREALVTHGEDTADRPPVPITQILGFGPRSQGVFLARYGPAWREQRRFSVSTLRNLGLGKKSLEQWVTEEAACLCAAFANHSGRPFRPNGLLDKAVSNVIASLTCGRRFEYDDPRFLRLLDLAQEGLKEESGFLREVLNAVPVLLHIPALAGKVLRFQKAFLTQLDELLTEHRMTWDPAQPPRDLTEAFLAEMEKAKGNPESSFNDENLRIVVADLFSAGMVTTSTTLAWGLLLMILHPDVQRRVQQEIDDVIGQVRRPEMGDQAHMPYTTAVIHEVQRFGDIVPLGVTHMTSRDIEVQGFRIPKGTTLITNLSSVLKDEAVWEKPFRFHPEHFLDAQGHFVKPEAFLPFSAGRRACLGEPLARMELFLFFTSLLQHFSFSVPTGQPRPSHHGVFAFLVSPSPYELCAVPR

| Structure (SMILES) | max response [1] [%] | Potency [2] | Potency [3] | Potency [4] | Potency [5] | Potency [6] |
| --- | --- | --- | --- | --- | --- | --- |
| CN(CCCN1c2ccccc2CCc2ccccc21)CC(=O)c1ccc(Cl)cc1 | 24.4 | 6.09 µM (active) | 12.1 µM (active) |  |  |  |
| COc1ccc(S(=O)(=O)N2c3ccc(Cl)cc3[C@@](O)(c3ccccc3Cl)[C@H]2C(=O)N2CCC[C@@H]2C(N)=O)cc1OC |  | inactive | 15.5 µM (active) | inactive | inactive |  |
| COc1cc(N)c(Cl)cc1C(=O)NC1CCN(Cc2ccccc2)CC1 |  | 0.0219 µM (active) |  | inactive | inactive |  |
| Cc1cccc(C)c1NC(=O)CN1CCCC1 |  | 12.3 µM (active) | inactive | inactive | inactive | inactive |
| N#C/C(=C1\SCC(c2ccccc2Cl)S1)n1ccnc1 (stereo not given) |  | 0.275 µM (active) | 1.55 µM (active) | inactive | inactive |  |
| CC(C)(Cc1c[nH]c2ccccc12)NCC(O)COc1ccccc1C#N (stereo not given) | -6.12 |  | inactive | inactive |  |  |
| NCc1ccccc1Sc1ccccc1CO |  | 4.9 µM (active) | 15.5 µM (active) | inactive | inactive |  |
| CCOc1cc(OCC)c(C(=O)CCC(=O)O)cc1OCC | 24.8 | inactive | inactive |  | inactive | inactive |
| Cn1c(=O)c2[nH]c(Br)nc2n(C)c1=O |  | inactive | inactive | inactive | inactive | inactive |
| O=C1C(CCS(=O)c2ccccc2)C(=O)N(c2ccccc2)N1c1ccccc1 (stereo not given) |  | inactive | 3.09 µM (active) | inactive | inactive |  |
